# Laboratory results reported in PubChem BioAssay AID1053118 (Broad Institute, 2014).
# Measured potencies and affinities stand elsewhere. Calls of active or inactive are those of the source.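 Rule for the calls: active = fitted half-maximal concentration for ATP signal loss at most twice the top valid dose; inconclusive = flat curve between -70 and -30%, or an invalid fit; inactive = flat within ±30%, wrong direction, or potency past limit.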
# Test: viability loss in HepG2 hepatoma cells – cell-based, cherry-picks, set 5, cytotoxicity control, dose response (AID 1053118)
smiles,measurement,value
C=C1C(=O)O[C@@H]2C[C@@H](C)[C@@H]3C=CC(=O)[C@@]3(C)[C@@H](O)[C@H]12,outcome,inactive
